Source: PubChem BioAssay (NCATS)
Records with an inconclusive call do not appear. Calls of active or inactive are those of the source. Unless noted, calls follow the shape of the dose curve; as a rule, active = well fitted curve in the direction sought with a large enough effect; inconclusive = small, poorly fitted or top-dose-only effect, or another doubt; inactive = no such curve, though single readings can be large; an effect the other way counts as inactive or inconclusive.

What was measured:
[1] = molecular target: Lysosomal acid glucosylceramidase (Homo sapiens) (UniProt P04062); test: Glucocerebrosidase-p2 (AID 348; in the data active = potency below about 10 µM; also: potency is read from the fitted curve at half-maximal effect); conditions: purified GBA, blue fluorogenic substrate, 40 min
Lysosomal acid glucosylceramidase (Homo sapiens), sequence (P04062 whole entry, looked up): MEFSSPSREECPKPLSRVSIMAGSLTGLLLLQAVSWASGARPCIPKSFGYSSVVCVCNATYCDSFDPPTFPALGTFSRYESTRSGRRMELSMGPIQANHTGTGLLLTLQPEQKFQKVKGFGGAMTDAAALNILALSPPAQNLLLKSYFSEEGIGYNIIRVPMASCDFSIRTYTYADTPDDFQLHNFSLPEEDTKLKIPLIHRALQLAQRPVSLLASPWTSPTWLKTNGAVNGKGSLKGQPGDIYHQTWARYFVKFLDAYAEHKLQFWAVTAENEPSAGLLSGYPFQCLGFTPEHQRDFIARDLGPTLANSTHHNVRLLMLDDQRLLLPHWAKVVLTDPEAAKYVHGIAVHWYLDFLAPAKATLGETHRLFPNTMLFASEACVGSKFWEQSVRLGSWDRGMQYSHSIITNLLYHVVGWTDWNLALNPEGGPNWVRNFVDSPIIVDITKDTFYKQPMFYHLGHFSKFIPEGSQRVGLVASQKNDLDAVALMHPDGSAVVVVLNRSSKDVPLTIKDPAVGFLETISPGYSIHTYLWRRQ
Summary of the method: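 Normal human glucocerebrosidase (0.2 nM) with blue fluorogenic substrate (80 uM final) in citrate/phosphate pH 5.9 with 10mM sodium taurocholate, 0.01% tween-20; 40 min RT, NaOH/glycine stop; fluorescence Ex 365/Em 440; AC50 from a titration from 0.6 nM upwards.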

[2] = AP1 Signaling Pathway (AID 357; active = well fitted curve in either direction with a large enough effect, not every such curve was filed as active;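 also: ME-180 reporter cells stimulated with EGF at its EC50 level; % is scaled to controls: 0 for no effect and ±100 for the full control effect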); conditions: ME-180 AP-1-bla reporter, EGF-induced, beta-lactamase ratio, 5 h; at 7.69 µM (top of the series) unless noted
Summary of the method: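 Cells are seeded overnight, exposed to compound titrations and an EC50 level of EGF for 5 hours at 37 °C, then loaded with CCF4 dye for 2.5 hours. Beta-lactamase activity under the AP-1 element is read as a blue/green ratio.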

[3] = molecular target: Cytochrome P450 1A2 (Homo sapiens) (UniProt P05177); test: p450-cyp1a2 (AID 410; calls by dose curve; also: potency is read from the fitted curve at half-maximal effect;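 as to activity change, negative = inhibition: -100% = full effect of reference inhibitor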); conditions: recombinant CYP1A2, luciferin-ME demethylation, luminescence; series mostly up to 57 µM
Cytochrome P450 1A2 (Homo sapiens), sequence (P05177 whole entry, looked up): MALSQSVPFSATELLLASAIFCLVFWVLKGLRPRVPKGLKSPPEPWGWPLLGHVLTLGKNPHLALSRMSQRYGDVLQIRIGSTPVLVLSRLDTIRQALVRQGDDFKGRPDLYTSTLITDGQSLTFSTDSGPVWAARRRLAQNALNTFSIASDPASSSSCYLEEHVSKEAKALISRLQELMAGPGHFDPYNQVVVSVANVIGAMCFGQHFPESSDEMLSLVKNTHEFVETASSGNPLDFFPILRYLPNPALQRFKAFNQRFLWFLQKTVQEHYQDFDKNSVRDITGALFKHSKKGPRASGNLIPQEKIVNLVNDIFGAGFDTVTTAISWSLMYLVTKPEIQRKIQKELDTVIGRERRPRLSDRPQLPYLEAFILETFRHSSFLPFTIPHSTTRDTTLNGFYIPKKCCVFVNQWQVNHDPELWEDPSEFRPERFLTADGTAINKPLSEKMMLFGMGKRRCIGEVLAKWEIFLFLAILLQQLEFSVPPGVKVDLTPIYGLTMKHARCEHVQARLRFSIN
Summary of the method: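 Luminescent demethylation readout: Luciferin-ME (100uM, equal to Km) turned over by 20nM CYP1A2 for 60 min at room temperature after NADPH regeneration addition, following 10 min compound preincubation. Normalization used 57 uM furafylline as full inhibition.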

[4] = molecular target: Glucocorticoid receptor (Homo sapiens) (UniProt P04150); test: GR-GFP Redistribution (AID 450;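 active = compounds whose dose series gives a full or clear partial fitted curve of increased nuclear translocation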; also: potency is read from the fitted curve at half-maximal effect); conditions: U2OS GR-GFP nuclear translocation, laser cytometry, 2 h
Glucocorticoid receptor (Homo sapiens), sequence (P04150 whole entry, looked up, the tested form may be a part): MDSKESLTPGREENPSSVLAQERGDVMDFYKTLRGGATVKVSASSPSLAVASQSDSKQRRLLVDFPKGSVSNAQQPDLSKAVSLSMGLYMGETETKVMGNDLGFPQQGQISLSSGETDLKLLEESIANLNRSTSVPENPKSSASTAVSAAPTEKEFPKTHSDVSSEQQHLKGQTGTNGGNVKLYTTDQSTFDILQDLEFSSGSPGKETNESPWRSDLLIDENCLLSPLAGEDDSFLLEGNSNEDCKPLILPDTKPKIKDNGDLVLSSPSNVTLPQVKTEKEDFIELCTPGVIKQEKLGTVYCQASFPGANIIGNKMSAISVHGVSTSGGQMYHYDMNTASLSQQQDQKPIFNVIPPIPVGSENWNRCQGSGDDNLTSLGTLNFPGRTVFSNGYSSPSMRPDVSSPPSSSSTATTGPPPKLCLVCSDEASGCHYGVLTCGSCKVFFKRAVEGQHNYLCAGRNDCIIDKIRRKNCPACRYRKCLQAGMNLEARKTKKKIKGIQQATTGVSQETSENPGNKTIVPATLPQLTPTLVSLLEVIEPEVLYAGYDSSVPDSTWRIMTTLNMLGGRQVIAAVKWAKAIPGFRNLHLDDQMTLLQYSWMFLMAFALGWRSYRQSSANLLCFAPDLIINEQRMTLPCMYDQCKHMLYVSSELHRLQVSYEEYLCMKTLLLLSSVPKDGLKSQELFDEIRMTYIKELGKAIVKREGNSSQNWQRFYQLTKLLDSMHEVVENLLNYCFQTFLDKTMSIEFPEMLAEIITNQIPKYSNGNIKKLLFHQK

[5] = molecular target: Glucocorticoid receptor (Homo sapiens) (UniProt P04150); test: GR-EFC Redistribution (AID 451; calls by dose curve; also: potency is read from the fitted curve at half-maximal effect); conditions: CHO-K1 GR-EFC translocation, beta-gal luminescence, 2 h
Summary of the method: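 CHO-K1 cells expressing nuclear EA and GR-ED fragments of b-gal; compounds titrated up to 46 uM final, 2 h at 37 C. GR nuclear translocation read as complemented b-gal luminescence after 1 h RT detection.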

[6] = molecular target: Mitogen-activated protein kinase 10 (Mus musculus) (UniProt Q61831); test: JNK3 AlphaScreen Assay (AID 530; active = well fitted curve in either direction with a large enough effect, not every such curve was filed as active;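 also: kinase came from lysate of stimulated human HepG2 cells; signal reports phosphorylation of biotinylated GST-cJun 1-79 at Ser73 with 10 µM ATP; % is scaled to controls: 0 for no effect and ±100 for the full control effect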); conditions: JNK3 lysate, c-Jun phosphorylation; series mostly up to 57.1 µM
Summary of the method: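 Activity was read by AlphaScreen after JNK3-containing HepG2 lysate (cytokine pre-activated) phosphorylated biotinylated GST-cJun with 10 uM ATP at room temperature. Phospho-Ser73 cJun antibody with Protein-A acceptor beads provided detection.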

[7] = molecular target: 3',5'-cyclic-AMP phosphodiesterase 4B (Homo sapiens) (UniProt Q07343); test: qHTS Assay for Inhibitors of PDE-IV (AID 607; active = well fitted activation curve with a large enough effect in the main read-out, with a control signal flat, not every such curve was filed as active; also: % of control where 0% means no effect); conditions: HEK293 ACTOne CNG channel cells, membrane potential fluorescence; series mostly up to 22.9 µM
3',5'-cyclic-AMP phosphodiesterase 4B (Homo sapiens), sequence (Q07343 whole entry, looked up): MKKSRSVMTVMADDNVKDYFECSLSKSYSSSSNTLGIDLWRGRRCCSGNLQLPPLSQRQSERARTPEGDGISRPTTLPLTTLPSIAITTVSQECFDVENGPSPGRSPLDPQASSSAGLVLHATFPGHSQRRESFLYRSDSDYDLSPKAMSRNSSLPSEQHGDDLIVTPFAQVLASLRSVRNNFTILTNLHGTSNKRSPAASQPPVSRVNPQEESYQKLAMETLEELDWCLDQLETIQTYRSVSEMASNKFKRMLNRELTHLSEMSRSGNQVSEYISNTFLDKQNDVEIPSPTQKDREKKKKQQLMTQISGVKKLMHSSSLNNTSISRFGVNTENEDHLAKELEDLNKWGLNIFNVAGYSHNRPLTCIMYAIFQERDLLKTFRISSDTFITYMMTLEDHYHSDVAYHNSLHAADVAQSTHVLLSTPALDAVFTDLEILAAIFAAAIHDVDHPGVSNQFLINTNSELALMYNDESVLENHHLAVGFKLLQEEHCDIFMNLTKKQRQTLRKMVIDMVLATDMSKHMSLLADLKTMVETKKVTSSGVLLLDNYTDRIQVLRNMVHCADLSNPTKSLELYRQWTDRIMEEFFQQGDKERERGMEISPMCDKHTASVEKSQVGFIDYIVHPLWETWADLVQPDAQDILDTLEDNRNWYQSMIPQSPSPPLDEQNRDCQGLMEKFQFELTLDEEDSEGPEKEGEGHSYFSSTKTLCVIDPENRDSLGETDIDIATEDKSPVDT
Summary of the method: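 The readout is membrane depolarisation from a cAMP-sensing CNG channel, detected with a potential dye at ex 535/em 590. Cells were HEK293-derived (endogenous PDE-IV) at 1000 cells/well, titrated up to 22.9 uM final.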

[8] = molecular target: Cytochrome P450 2C9 (Homo sapiens) (UniProt P11712); test: qHTS Assay for Inhibitors and Substrates of Cytochrome P450 2C9 (AID 883); conditions: recombinant CYP2C9, luciferin-H luminescence, 60 min; series mostly up to 57.1 µM; also: nearly all actives have a fitted effect of over 60% in size; also: potency is read from the fitted curve at half-maximal effect
Cytochrome P450 2C9 (Homo sapiens), sequence (P11712 whole entry, looked up): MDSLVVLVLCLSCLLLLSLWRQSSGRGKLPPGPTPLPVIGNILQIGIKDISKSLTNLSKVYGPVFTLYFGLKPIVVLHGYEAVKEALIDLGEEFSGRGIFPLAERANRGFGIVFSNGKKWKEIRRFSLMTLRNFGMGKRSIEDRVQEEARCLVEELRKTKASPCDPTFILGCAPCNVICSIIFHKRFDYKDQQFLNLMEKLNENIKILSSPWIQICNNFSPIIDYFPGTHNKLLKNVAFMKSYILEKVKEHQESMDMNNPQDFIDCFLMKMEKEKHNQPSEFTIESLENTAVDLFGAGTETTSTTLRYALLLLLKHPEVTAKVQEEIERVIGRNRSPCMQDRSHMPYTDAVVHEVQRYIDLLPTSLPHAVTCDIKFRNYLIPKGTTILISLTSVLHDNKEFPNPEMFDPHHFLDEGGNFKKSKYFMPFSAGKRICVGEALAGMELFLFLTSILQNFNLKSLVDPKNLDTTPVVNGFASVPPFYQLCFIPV
Summary of the method: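 Human CYP2C9 (10nM) with Luciferin-H at 100uM (its KM) in 25mM KPO4; compound preincubated 10 min at 37C, then NADPH regeneration for 60 min at 37C. Luciferin read by luminescence after detection reagent; normalized to 57uM sulphaphenazole as full inhibition.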

[9] = molecular target: Cytochrome P450 3A4 (Homo sapiens) (UniProt P08684); test: qHTS Assay for Activators of Cytochrome P450 3A4 (AID 885); conditions: recombinant CYP3A4, Luciferin-PPXE luminescence, 60 min; series mostly up to 57.1 µM; also: nearly all actives have a fitted effect of over 65% in size
Cytochrome P450 3A4 (Homo sapiens), sequence (P08684 whole entry, looked up): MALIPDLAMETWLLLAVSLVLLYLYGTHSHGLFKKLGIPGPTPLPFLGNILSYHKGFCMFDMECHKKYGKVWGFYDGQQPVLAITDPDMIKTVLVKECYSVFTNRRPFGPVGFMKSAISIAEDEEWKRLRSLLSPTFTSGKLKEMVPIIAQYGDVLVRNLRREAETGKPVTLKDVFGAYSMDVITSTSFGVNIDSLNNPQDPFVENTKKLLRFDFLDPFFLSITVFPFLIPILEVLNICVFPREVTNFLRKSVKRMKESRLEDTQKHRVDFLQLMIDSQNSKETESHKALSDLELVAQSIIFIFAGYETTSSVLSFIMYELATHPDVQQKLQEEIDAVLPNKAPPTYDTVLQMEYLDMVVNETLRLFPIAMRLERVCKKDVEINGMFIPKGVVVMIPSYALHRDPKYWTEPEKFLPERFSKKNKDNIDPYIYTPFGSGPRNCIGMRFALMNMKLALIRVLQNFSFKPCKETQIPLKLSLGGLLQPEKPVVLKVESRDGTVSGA
Summary of the method: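 Activators are scored by enhanced luminescence from CYP3A4 conversion of luciferin-PPXE (25uM, equal to KM) to luciferin, after 60 min at RT with an NADPH-regenerating system.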

[10] = Confirmation and Secondary Assay for Modulators of Hemoglobin Beta Chain Splicing at IVS2 705 locus (AID 930); conditions: HeLa EGFP-705 splicing reporter, GFP fluorescence, 48 h; series mostly up to 38.3 µM;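 also: HeLa cells stably expressing the EGFP-705 splicing reporter; GFP fluorescence per well restored by corrected splicing of the IVS2-705 intron in EGFP; % of control where 0% means no effect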
Summary of the method: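 First, HeLa EGFP-705 cells are seeded at 500/well in Optimem with 2% FCS and left overnight. Next, compound or DMSO is added for 2 days. Finally wells are laser-scanned and total peak GFP intensity scored.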

[11] = Primary qHTS for small molecule stabilizers of the endoplasmic reticulum resident proteome: Secreted ER Calcium Modulated Protein (SERCaMP) assay (AID 1508630); conditions: SH-SY5Y GLuc-SERCaMP (Gaussia luciferase released on ER calcium loss) secretion, thapsigargin, luminescence; series mostly up to 38.4 µM; also: % is scaled to controls: 0 for no effect and ±100 for the full control effect
Summary of the method: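 The SH-SY5Y reporter protocol was run at 3 concentrations up to 38.3 uM (primary) or 11 concentrations (follow-up): 16 h compound, 100 nM thapsigargin for 4 h, then extracellular luciferase luminescence.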

[12] = Stat Signaling Pathway (AID 446; active = well fitted curve in either direction with a large enough effect, not every such curve was filed as active;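 also: ME-180 cervical cancer cells given 40 pM IL-6 alongside compound; SIE-controlled beta-lactamase reporter measured as 460/530 nm FRET emission ratio; % is scaled to controls: 0 for no effect and ±100 for the full control effect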); conditions: ME-180 SIE beta-lactamase reporter, IL-6 stimulated, 5 h; at 7.69 µM (top of the series) unless noted
Summary of the method: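 Emission at 460 and 530 nm (excitation 405 nm) reports SIE-controlled beta-lactamase in ME-180 cells. Cells received compound with 40 pM IL-6 for 5 hrs at 37 C; data scaled between 300 pM IL-6 and 125 nM JAK-inhibitor controls.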

[13] = molecular target: Cytochrome P450 2D6 (Homo sapiens) (UniProt P10635); test: qHTS Assay for Inhibitors and Substrates of Cytochrome P450 2D6 (AID 891); conditions: recombinant CYP2D6, luciferin-ME EGE luminescence; series mostly up to 57.1 µM; also: nearly all actives have a fitted effect of over 60% in size; also: potency is read from the fitted curve at half-maximal effect
Cytochrome P450 2D6 (Homo sapiens), sequence (P10635 whole entry, looked up): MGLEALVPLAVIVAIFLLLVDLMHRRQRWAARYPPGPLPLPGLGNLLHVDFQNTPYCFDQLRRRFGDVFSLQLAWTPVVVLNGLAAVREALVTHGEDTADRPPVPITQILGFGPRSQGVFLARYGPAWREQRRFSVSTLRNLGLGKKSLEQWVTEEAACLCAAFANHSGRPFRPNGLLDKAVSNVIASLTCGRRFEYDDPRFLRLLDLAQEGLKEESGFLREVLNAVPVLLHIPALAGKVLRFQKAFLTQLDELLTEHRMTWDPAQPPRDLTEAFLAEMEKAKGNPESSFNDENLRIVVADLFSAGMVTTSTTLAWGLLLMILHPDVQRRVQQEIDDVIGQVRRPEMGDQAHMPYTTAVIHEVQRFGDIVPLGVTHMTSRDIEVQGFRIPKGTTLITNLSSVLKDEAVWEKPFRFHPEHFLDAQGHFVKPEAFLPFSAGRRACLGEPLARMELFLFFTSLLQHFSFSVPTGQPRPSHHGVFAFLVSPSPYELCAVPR
Summary of the method: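 Luminescent read-out of luciferin formed by 5 nM human CYP2D6 demethylating 30 uM Luciferin-ME EGE (Km level) over 60 min at room temperature after NADPH regeneration addition. Data normalized to full inhibition by 1.43 uM quinidine.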

[14] = Confirmation and Secondary Assay for Modulators of Hemoglobin Beta Chain Splicing at IVS2 654 locus (AID 910); conditions: HeLa EGFP-654 splicing reporter, GFP fluorescence, 48 h; series mostly up to 38.3 µM;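 also: HeLa cells stably carrying EGFP split by mutant beta-globin IVS2-654 intron; % of control where 0% means no effect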
Summary of the method: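 HeLa cells stably expressing EGFP interrupted by β-globin IVS2-654 intron, seeded overnight in Opti-MEM/2% FCS, then treated 2 days at 37 °C. Restored splicing read as total peak GFP intensity per well by laser scanning cytometry (488 nm excitation, 500–520 nm emission); 500 nM antisense PNA as control.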

[15] = molecular target: Ubiquitin carboxyl-terminal hydrolase 1 (Homo sapiens) (UniProt O94782); test: Inhibitors of USP1/UAF1: Pilot qHTS (AID 504865); conditions: purified USP1/UAF1, Ub-rhodamine cleavage fluorescence; series mostly up to 54.9 µM;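 also: rhodamine fluorescence freed from ubiquitin-rhodamine substrate followed over time; top concentration of the series differs between compounds; % is scaled to controls: 0 for no effect and ±100 for the full control effect; nearly all actives have a fitted effect of over 35% in size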
Ubiquitin carboxyl-terminal hydrolase 1 (Homo sapiens), sequence (O94782 whole entry, looked up): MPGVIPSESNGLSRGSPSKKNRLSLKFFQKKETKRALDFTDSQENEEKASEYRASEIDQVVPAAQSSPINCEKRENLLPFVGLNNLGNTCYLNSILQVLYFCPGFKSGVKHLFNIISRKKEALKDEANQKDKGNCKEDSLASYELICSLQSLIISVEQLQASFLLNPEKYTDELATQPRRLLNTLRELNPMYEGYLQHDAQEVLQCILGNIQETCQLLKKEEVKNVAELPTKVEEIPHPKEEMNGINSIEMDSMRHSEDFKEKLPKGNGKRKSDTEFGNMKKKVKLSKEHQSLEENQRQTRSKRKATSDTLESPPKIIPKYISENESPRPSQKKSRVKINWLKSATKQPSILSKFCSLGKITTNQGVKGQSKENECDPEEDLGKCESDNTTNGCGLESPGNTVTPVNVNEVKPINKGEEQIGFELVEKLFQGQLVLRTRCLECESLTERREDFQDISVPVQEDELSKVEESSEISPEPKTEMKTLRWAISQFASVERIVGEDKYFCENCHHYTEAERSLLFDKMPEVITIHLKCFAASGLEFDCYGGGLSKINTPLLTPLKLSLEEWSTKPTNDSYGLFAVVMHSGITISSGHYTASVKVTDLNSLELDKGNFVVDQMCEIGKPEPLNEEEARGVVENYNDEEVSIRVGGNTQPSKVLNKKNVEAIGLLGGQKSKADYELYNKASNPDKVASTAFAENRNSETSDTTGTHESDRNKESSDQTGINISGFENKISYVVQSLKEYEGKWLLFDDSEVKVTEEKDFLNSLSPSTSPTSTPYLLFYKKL
Summary of the method: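 Deubiquitinase activity followed as kinetic rhodamine fluorescence release from 150 nM Ub-Rho. 1 nM USP1/UAF1 with compound, after 15 min room-temperature preincubation, in HEPES pH 7.8 buffer containing TCEP, EDTA, BSA and Tween-20.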

[16] = molecular target: Cytochrome P450 2C19 (Homo sapiens) (UniProt P33261); test: qHTS Assay for Inhibitors and Substrates of Cytochrome P450 2C19 (AID 899); conditions: recombinant CYP2C19, luciferin-H EGE luminescence; series mostly up to 57.1 µM; also: % is scaled to controls: 0 for no effect and ±100 for the full control effect; nearly all actives have a fitted effect of over 60% in size
Summary of the method: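 5 nM human CYP2C19 with 10uM Luciferin-H EGE (at KM) in 50mM KPO4, compound preincubated 10 min at 37C, then NADPH regeneration for 60 min at 37C. Luciferin read by luminescence after detection reagent; normalized to 57uM ketoconazole as full inhibition.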

[17] = molecular target: Cytochrome P450 3A4 (Homo sapiens) (UniProt P08684); test: qHTS Assay for Inhibitors and Substrates of Cytochrome P450 3A4 (AID 884); conditions: recombinant CYP3A4, Luciferin-PPXE luminescence; series mostly up to 57.1 µM; also: potency is read from the fitted curve at half-maximal effect; nearly all actives have a fitted effect of over 50% in size
Summary of the method: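 Luminescent readout of luciferin produced by CYP3A4 (20 nM) dealkylation of Luciferin-PPXE, 25 uM (its KM). NADPH-driven reaction ran 60 min at RT after 10 min compound preincubation; data scaled to 57 uM ketoconazole as 100% inhibition.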

[18] = qHTS Assay for Identification of Small Molecule Agonists for Hypoxia Response Element Signaling Pathway (AID 914; active = well fitted activation curve with a large enough effect in the signal ratio, with a control signal flat, not every such curve was filed as active; the % refers to the signal ratio; also: % of control where 0% means no effect); conditions: ME-180 (cervical carcinoma) HRE-bla reporter, beta-lactamase ratio, CoCl2, 17 h; activation: hits give high values
Summary of the method: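 Positive modulation of EC50 CoCl2-induced hypoxia response element signaling is measured in ME-180 cells with a beta-lactamase reporter. Compounds are titrated, incubation runs 17 hours, and %Activity derives from the blue/green ratio.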

CNc1nc(-c2ccc(N(C)C)cc2)nc2ccccc12
inactive: activity change, negative = inhibition [2] 15.8% | Potency [4] > 46 µM | Potency [5] > 46 µM | Potency [6] | Potency [7] | activity change, negative = inhibition [8] 108% [at 2.29 µM] | Potency [9] | outcome [10] | outcome [11]
active: Potency [1] 6.77 µM | Potency [3] 0.2 µM

O=C(c1ccco1)N1CCC2(CCCN(Cc3ccncc3)C2)CC1
inactive: Potency [1] > 11.4 µM | activity change, negative = inhibition [2] -1.32% | activity, negative = inhibition [12] -14.4% | Potency [5] > 46 µM | Potency [6] | Potency [7] | Potency [9] | outcome [11]
active: Potency [3] 15.8 µM | Potency [13] 3.16 µM

Cc1cnc(CNc2nc(-c3ccc(C(=O)N(C)C)cc3)nc3ccccc23)cn1
active: Potency [3] 25.1 µM
inactive: Potency [1] > 11.4 µM | activity change, negative = inhibition [2] -29.1% | activity, negative = inhibition [12] -7.91% | Potency [4] > 46 µM | Potency [5] > 46 µM | Potency [6] | Potency [7] | Potency [9] | Potency [14] | outcome [10] | Potency [15] | outcome [11]

O=C(c1ccco1)N1CCC2(CCCN(c3ccncc3)C2)CC1
inactive: Potency [1] > 11.4 µM | activity change, negative = inhibition [2] -2.46% | Potency [3] | activity, negative = inhibition [12] 3.15% | Potency [5] > 46 µM | Potency [6] | Potency [7] | Potency [13] | Potency [16] | outcome [11]

COc1ccccc1CN1CC2(CCN(S(=O)(=O)c3ccccc3)CC2)C1
inactive: Potency [1] > 11.4 µM | activity change, negative = inhibition [2] 18.5% | Potency [3] | activity, negative = inhibition [12] 7.2% | Potency [5] > 46 µM | Potency [6] | Potency [7] | Potency [8] | Potency [9] | Potency [13] | Potency [16] | outcome [11]

Cn1cccc1C(=O)N1CCC2(CCCN(c3ccccn3)C2)CC1
inactive: Potency [1] > 11.4 µM | activity change, negative = inhibition [2] -9.86% | activity, negative = inhibition [12] -6.89% | Potency [5] > 46 µM | Potency [6] | Potency [7] | Potency [9] | outcome [11]
active: Potency [3] 20 µM

N#Cc1ccc(CN2CCC3(CC2)CCN(C(=O)c2csnn2)CC3)cc1
inactive: Potency [1] > 11.4 µM | activity change, negative = inhibition [2] 3.47% | Potency [3] | activity, negative = inhibition [12] -1.95% | Potency [5] > 46 µM | Potency [6] | Potency [7] | outcome [11]

Clc1ccccc1-c1cc(NCc2cccnc2)ncn1
inactive: Potency [1] > 11.4 µM | activity change, negative = inhibition [2] -5.3% | activity, negative = inhibition [12] 6.36% | Potency [4] > 46 µM | Potency [5] > 46 µM | Potency [6] | Potency [7] | Potency [9] | outcome [10] | Potency [15] | outcome [11]
active: Potency [3] 3.16 µM

COc1ccc(C(=O)N2CCC[C@@]3(CCN(Cc4ccccc4)C3)C2)cc1
inactive: Potency [1] > 11.4 µM | activity change, negative = inhibition [2] 13% | activity, negative = inhibition [12] -4.24% | Potency [5] > 46 µM | Potency [6] | Potency [7] | Potency [9] | outcome [11]
active: Potency [3] 12.6 µM | Potency [13] 7.94 µM

COc1ccc(CNc2ncncc2-c2ccc3c(c2)OCO3)c(OC)c1
active: Potency [3] 0.501 µM | Potency [17] 0.126 µM | Potency [13] 0.794 µM
inactive: Potency [1] > 11.4 µM | activity change, negative = inhibition [2] 11.1% | activity, negative = inhibition [12] -6.57% | Potency [4] > 46 µM | Potency [5] > 46 µM | Potency [6] | Potency [9] | Potency [14] | outcome [10] | Potency [15] | outcome [11]

O=C(c1csnn1)N1CCC2(CC1)CCN(c1ccccn1)CC2
active: Potency [3] 25.1 µM
inactive: Potency [1] > 11.4 µM | activity change, negative = inhibition [2] 15.4% | activity, negative = inhibition [12] 4.86% | Potency [5] > 46 µM | Potency [6] | Potency [7] | outcome [11]

N#Cc1cccc(NC(=O)N2CCCC3(CCN(C(=O)c4cc(C(F)(F)F)cc(C(F)(F)F)c4)CC3)C2)c1
active: Potency [3] 6.31 µM
inactive: Potency [1] > 11.4 µM | activity change, negative = inhibition [2] -21.5% | activity, negative = inhibition [12] -13.7% | Potency [5] > 46 µM | Potency [6] | Potency [9] | activation [18] -10.4% | outcome [11]

O=C(c1cccc(F)c1)N1CCC2(CCCN(Cc3ccncc3)C2)CC1
active: Potency [3] 15.8 µM | Potency [8] 0.631 µM | Potency [13] 7.94 µM
inactive: Potency [1] > 11.4 µM | activity change, negative = inhibition [2] -4.41% | activity, negative = inhibition [12] -4.85% | Potency [5] > 46 µM | Potency [6] | Potency [7] | Potency [9] | outcome [11]

CN(C)c1ccc(-c2nc(NC3CCNCC3)c3ccccc3n2)cc1
active: Potency [1] 7.09 µM | Potency [3] 15.8 µM
inactive: activity change, negative = inhibition [2] 4.91% | Potency [4] > 46 µM | Potency [5] > 46 µM | Potency [6] | Potency [7] | Potency [9] | outcome [10] | outcome [11]
